Screening results from PubChem.
Cruzain inh Det: cruzain (T. cruzi) inhibition with detergent. hit rate 0.43% among 200,000. purified cruzain, Z-FR-AMC fluorescence, 0.01% Triton. P25779. AID 1478. Potency, µM, for inactives: max response, negative = inhibition, most hits filed as inhibitors;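 also: plate controls were neutral wells for no effect and buffer without enzyme for full effect; nearly all actives have a fitted effect of over 40% in size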
Target sequence (P25779 123-467 limits assumed): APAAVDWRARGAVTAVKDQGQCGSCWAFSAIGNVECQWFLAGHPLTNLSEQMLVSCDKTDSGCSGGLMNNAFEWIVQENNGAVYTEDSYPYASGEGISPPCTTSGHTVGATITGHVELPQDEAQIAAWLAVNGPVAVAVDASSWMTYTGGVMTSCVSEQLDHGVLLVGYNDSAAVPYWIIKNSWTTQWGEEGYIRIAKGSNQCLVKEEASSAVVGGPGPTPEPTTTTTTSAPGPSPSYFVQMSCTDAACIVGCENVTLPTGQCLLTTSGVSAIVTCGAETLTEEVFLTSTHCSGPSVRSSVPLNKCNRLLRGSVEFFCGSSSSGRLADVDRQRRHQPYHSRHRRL
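Cruzain (1.5 nM) preincubated 15 min at RT with compound in 100 mM sodium acetate pH 5.5, 5 mM DTT, 0.01% Triton X-100. Reaction started with 2 uM Z-FR-AMC; AMC fluorescence (ex 360/em 450 nm) change over 60 s gave rate.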
Cruzain noTriton: blocks cruzain activity in detergent-free assay. purified cruzain, Z-FR-AMC fluorescence, no detergent. Potency, µM, inactives show max response, negative = inhibition, hits mostly inhibitors. hit rate 2.3% among 200,000. AID 1476;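 also: plate controls were enzyme without inhibitor for no effect and buffer without enzyme for full effect; nearly all actives have a fitted effect of over 40% in size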
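Detergent-free condition (0.00005% Triton X-100) in acetate buffer pH 5.5 with DTT. 1.5 nM enzyme and compound were pre-mixed 15 min, then 2 uM Z-FR-AMC substrate added; reaction progress from fluorescence change between first and third reads (60 s).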
Papain inh: counter-screen for cruzain inhibitors: papain inhibition | shares compounds with Cruzain inh Det | purified papain, Z-FR-AMC fluorescence cleavage | Potency, µM, for the others: max response, negative = inhibition, hits mostly inhibitors | hit rate 41% among 410 | AID 2161;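 also: 0% = no-compound wells and -100% = no-enzyme wells; nearly all actives have a fitted effect of over 35% in size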
Target sequence (P00784 whole entry, looked up): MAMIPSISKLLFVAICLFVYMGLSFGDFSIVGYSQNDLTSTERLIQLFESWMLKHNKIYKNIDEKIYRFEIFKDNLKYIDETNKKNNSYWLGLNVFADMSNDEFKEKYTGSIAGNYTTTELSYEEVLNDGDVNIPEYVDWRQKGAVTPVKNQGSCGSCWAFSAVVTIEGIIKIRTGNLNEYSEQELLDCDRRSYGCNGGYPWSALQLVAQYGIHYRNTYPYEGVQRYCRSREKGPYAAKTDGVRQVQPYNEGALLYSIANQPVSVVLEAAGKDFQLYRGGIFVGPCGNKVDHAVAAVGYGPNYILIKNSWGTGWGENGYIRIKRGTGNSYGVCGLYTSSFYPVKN
* marks the source's active call; other numbers are inactive results. Compounds with a hit are over-represented: about 2.4% of the library has one in this group of screens. Calls follow the shape of the dose curve; as a rule, active = well fitted curve in the direction sought with a large enough effect; inconclusive = small, poorly fitted or top-dose-only effect, or another doubt; inactive = no such curve, though single readings can be large; an effect the other way counts as inactive or inconclusive. Potency is read from the fitted curve at half-maximal effect.

How did O=C(NC1CCCC1)c1ccc2c(c1)N(Cc1ccccc1)C(=O)c1ccccc1S2 do in these assays?
Cruzain inh Det: 1%; Cruzain noTriton: inconclusive

How did O=C(Nc1nc2n(n1)C(c1ccccc1)C=C(c1ccccc1)N2)c1ccccc1 (stereo not drawn) do in these assays?
Cruzain inh Det: 2%; Cruzain noTriton: 12%

Results for CN(C)S(=O)(=O)c1cc(NC(=O)COC(=O)Cc2ccccc2)ccc1Cl ?
Cruzain inh Det: -7%; Cruzain noTriton: -10%

Results for Cc1ccccc1NC(=O)CSc1c(C(C)C)cnc2c1c(=O)n(C)c(=O)n2C ?
Cruzain inh Det: 1%; Cruzain noTriton: 2%

What do the screens show for `Cc1cc(SCC(=O)NCc2ccc(Cl)cc2)nc(=O)[nH]1`?
Cruzain inh Det: 1%; Cruzain noTriton: -1%

Results for C=CCNC(=O)c1ccc(-c2nc(-c3ccc(Cl)c(Cl)c3)cs2)cc1 ?
Cruzain inh Det: 3%; Cruzain noTriton: 20µM*

What do the screens show for `COc1ccc(S(=O)(=O)N2CCC(C(=O)Nc3ccc(Oc4ccccc4)cc3)CC2)cc1OC`?
Cruzain inh Det: -4%; Cruzain noTriton: 5%

What do the screens show for `Cn1nc(-c2ccccc2)nc2c(=O)n(C)c(=O)nc1-2`?
Papain inh: -4%

Results for CN(CC(=O)Nc1ccccc1C(=O)N1CCCC1)S(=O)(=O)c1ccc(Cl)cc1 ?
Cruzain inh Det: -2%; Cruzain noTriton: 8%

Results for CCCN1CCN(CCCNC(=O)c2cnn(-c3ccc(F)cc3)c2-n2cccc2)CC1 ?
Cruzain inh Det: 0%; Cruzain noTriton: -14%

Results for Cc1ccc(Cl)c2sc(NC(=O)CS(=O)(=O)c3ccc(Cl)cc3)nc12 ?
Cruzain inh Det: -1%; Cruzain noTriton: -19%

Results for Oc1ccccc1C1Nc2cccc3cccc(c23)N1 ?
Cruzain inh Det: -10%; Cruzain noTriton: -19%

What do the screens show for `COc1ccc2[nH]cc(CCNc3nc(-c4c(C)noc4C)nc4ccccc34)c2c1`?
Cruzain inh Det: -7%; Cruzain noTriton: -6%

How did C1CCCNCC1 do in these assays?
Cruzain inh Det: 11%; Cruzain noTriton: -9%

Results for COC(=O)c1ccc(NC(=O)N2CCc3c([nH]c4ccccc34)C2c2ccc(C)cc2)cc1 (stereo not drawn) ?
Cruzain inh Det: 2%; Cruzain noTriton: -4%

What do the screens show for `N#CC(C#N)=NNc1cccc(Cl)c1`?
Cruzain inh Det: 11µM*; Cruzain noTriton: 13µM*; Papain inh: 28µM*

Results for Nc1ccc2c(c1)C(=O)C(=O)c1ccccc1-2 ?
Cruzain inh Det: 22µM*; Cruzain noTriton: inconclusive; Papain inh: 16µM*

Results for CC(C)c1ccc(NC(=S)NCCc2c[nH]c3ccccc23)cc1 ?
Cruzain inh Det: -12%; Cruzain noTriton: 0%

Results for Cc1cc(C)cc(NC(=O)CN(c2cccc(C)c2C)S(=O)(=O)c2ccccc2)c1 ?
Cruzain inh Det: -7%; Cruzain noTriton: inconclusive

Results for CC1(C)Cc2c(C#N)c(N3CCN(C(=O)c4ccccc4)CC3)nc(-c3ccco3)c2CS1 ?
Cruzain inh Det: 28µM*; Cruzain noTriton: 25µM*; Papain inh: 7.9µM*

What do the screens show for `CCN(CC)CC(=O)Nc1nc(-c2ccc(Cl)cc2)cs1`?
Cruzain inh Det: -6%; Cruzain noTriton: -10%

What do the screens show for `CCOC(=O)C1CCN(S(=O)(=O)c2cc3c4c(c2)CC(=O)N4CCC3)CC1`?
Cruzain inh Det: -1%; Cruzain noTriton: inconclusive

Results for N#Cc1nc(Nc2cccc(-c3ccccc3)c2)nc(NC2CCCC2)n1 ?
Papain inh: 2.5µM*

What do the screens show for `COc1ccc(NC(=O)c2cc(Cl)ccc2Cl)c([N+](=O)[O-])c1`?
Cruzain inh Det: -4%; Cruzain noTriton: -5%

Results for O=c1cc(CO)occ1O ?
Cruzain inh Det: 1%; Cruzain noTriton: -9%

What do the screens show for `CCOC(=O)Cn1c(=O)n(CC2CCCO2)c2nc(-c3ccccc3F)nc(C(N)=O)c21` (stereo not drawn)?
Cruzain inh Det: -3%; Cruzain noTriton: 3%

How did N#Cc1nc(Nc2cc(F)cc(F)c2)nc(NC2CCCC2)n1 do in these assays?
Papain inh: 0.32µM*

How did CCc1ccc(-n2nc3cc(C)c(NC(=O)c4cccc5ccccc45)cc3n2)cc1 do in these assays?
Cruzain inh Det: 2%; Cruzain noTriton: 2%

What do the screens show for `NCCC[C@@H](N)C(=O)O`?
Cruzain inh Det: 0%; Cruzain noTriton: 19%

What do the screens show for `O=C(NCc1ccccc1)C(=O)Nc1ccc2nc3n(c(=O)c2c1)CCCCC3`?
Cruzain inh Det: -4%; Cruzain noTriton: 1%

Results for COc1ccc(N2CC(NC(=O)COc3ccc(F)cc3)CC2=O)cc1OC (stereo not drawn) ?
Cruzain inh Det: 0%; Cruzain noTriton: -10%

How did Cn1nc(-c2ccc(F)cc2)nc2c(=O)n(C)c(=O)nc1-2 do in these assays?
Papain inh: -4%

Results for CN1CCc2nc(SCc3ccc(C(C)(C)C)cc3)c(C#N)cc2C1 ?
Cruzain inh Det: -5%; Cruzain noTriton: -2%

What do the screens show for `CCNC(C)(C)[C@@H](SS)c1ccc(Br)cc1`?
Cruzain inh Det: 2%; Cruzain noTriton: -12%

How did CN(C)CCCn1cnc2cc(Cl)c(Cl)cc21 do in these assays?
Cruzain inh Det: -6%; Cruzain noTriton: 0%

Results for CCOc1ccc(N(CC(=O)Nc2ccc(OC)cc2)S(=O)(=O)c2ccc(Cl)cc2)cc1 ?
Cruzain inh Det: 0%; Cruzain noTriton: 2%

What do the screens show for `OC[C@H]1O[C@@H](n2cnc3c(NCc4ccccc4)ncnc32)[C@H](O)[C@@H]1O`?
Cruzain inh Det: -3%; Cruzain noTriton: -4%

Results for CCn1nc(-c2ccccc2C)nc2c(=O)n(C)c(=O)nc1-2 ?
Papain inh: -9%

How did N[C@H]1[C@@H](C(=O)O)[C@H]2C=C[C@H]1C2 do in these assays?
Cruzain inh Det: 8%; Cruzain noTriton: 10%

Results for CC(=O)N1CC2(CC2)CC1c1ccccc1 (stereo not drawn) ?
Cruzain inh Det: 6%; Cruzain noTriton: -9%

Results for O=C(Cn1cnc(S(=O)(=O)N2CCCC2)c1)Nc1cccc(F)c1 ?
Cruzain inh Det: 0%; Cruzain noTriton: 0%

What do the screens show for `COc1ccc(CNC(=O)CSc2nc(-c3ccc(OC)c(OC)c3)cc(C(F)(F)F)n2)cc1`?
Cruzain inh Det: -5%; Cruzain noTriton: -4%

Results for Cc1ccc2nc3nc(NCC4CCCO4)c(C(=O)NC4CCCC4)cc3c(=O)n2c1 (stereo not drawn) ?
Cruzain inh Det: -17%; Cruzain noTriton: 12%

How did C=C[C@@]1(C)CC(=O)[C@@]2(O)[C@@]3(C)[C@@H](O)CCC(C)(C)[C@@H]3[C@H](O)[C@H](OC(C)=O)[C@@]2(C)O1 do in these assays?
Cruzain inh Det: 0%; Cruzain noTriton: 10%

How did O=C1CCC=C1C(O)c1ccccc1 (stereo not drawn) do in these assays?
Cruzain inh Det: 4%; Cruzain noTriton: -18%

How did O=C(N/N=C/c1cccc([N+](=O)[O-])c1)c1cccs1 do in these assays?
Cruzain inh Det: -5%; Cruzain noTriton: -3%

How did CCOC(=O)CC(C(=O)OCC)C1CCCCC1=O (stereo not drawn) do in these assays?
Cruzain inh Det: 3%; Cruzain noTriton: 9%
